eIF4H inh = inhibitors of RNA binding by human eIF4H. Q15056. eIF4H fluorescence polarization binding assay. inhibition, % at 35 µM. 290,000 tested, 0.94% active. AID 2012;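 also: calls also rest on retests at 20 µM and on dose response follow-up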
PABP FP inh = blocks human PABP binding to poly(A) RNA; P11940; 290,000 tested, 1% active; calls only at 35 µM; fluorescence polarization;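 also: calls also rest on retests at 20 µM and on dose response follow-up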
PHOSPHO1 block = blocks human PHOSPHO1 phosphatase activity; Q8TCT1; AID 1565; recombinant PHOSPHO1, absorbance phosphatase assay; 290,000 tested, 1.1% active; inhibition, % at 13.3 µM; in the data active = inhibition above about 60%
Efa HMGR inh = E. faecalis class II HMG-CoA reductase inhibition; AID 1066; 190,000 tested, 0.41% active; purified E. faecalis HMGR, NADPH absorbance 340 nm kinetic; inhibition, % at 10 µM;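 active = inhibition above a set limit, the median over all tested compounds plus 3 SD, cut at about 9.5% in these data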;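 also: enzyme runs in reverse so mevalonate oxidation gives rising NADPH absorbance; 0% = complete reaction with DMSO and 100% = background rate lacking mevalonate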
MLLE-PAM2 inh = blocks PAM2 peptide binding to the PABP1 MLLE domain. GST-MLLE / FITC-PAM2 fluorescence polarization. inhibition, % at 20 µM. 360,000 tested, 0.36% active. AID 588489; in the data active = inhibition above about 35%, passing the limit was not always enough;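 also: plate controls were DMSO wells with GST-MLLE for no effect and wells lacking GST-MLLE protein for full effect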
Numbers without * were called inactive; i = inactive; ? = inconclusive; / = no result given; + = active, no number. Most compounds without a hit are left out; they make up all but 2.4% or so of the library. Unless noted, no rule for the calls is given here.

SMILES | eIF4H inh | PABP FP inh | PHOSPHO1 block | Efa HMGR inh | MLLE-PAM2 inh
CCOC(=O)CC(=O)CSc1nc(-c2ccccc2)cc(-c2ccccc2)c1C#N | 50 | i | 3 | -5 | 2
CC1(C)Oc2ccc3ccc(=O)oc3c2/C(=C/N)C1=O | -10 | i | 73* | 1 | -3
COc1ccc(-c2ccc(/C=C3/C(=N)N4C(C)=CSC4=NC3=O)o2)c([N+](=O)[O-])c1 | 91* | + | 8 | 1 | 49
CS(=O)(=O)Nc1nc2n(n1)C(c1ccccc1)C=C(c1ccc(Br)cc1)N2 (stereo not given) | 76* | + | 31 | 3 | 147
O=C(NC(=S)Nc1ccc(NC(=O)c2ccccc2)cc1)c1ccc(F)cc1 | -4 | i | 33 | / | 33
COc1ccc2[nH]c3c(=O)n(Cc4ccc(C(=O)NCC5CCCO5)cc4)c(=S)[nH]c3c2c1 (stereo not given) | 61* | + | -20 | -1 | -36
COCCNc1nc2nonc2nc1NC(C)c1ccccc1Cl (stereo not given) | -1 | i | 60* | 2 | -11
N#C/C(=C\c1c(N2CCN(Cc3ccccc3)CC2)nc2ccccn2c1=O)S(=O)(=O)c1ccccc1 | ? | + | 34 | / | -12
Cc1nc2ccccc2n1CCc1nc2c3ccccc3nc(=S)n2[nH]1 | -2 | i | 86* | 0 | -35
COc1ccc(C(=O)N2CCN(c3cccc(C)c3C)CC2)cc1S(=O)(=O)NC1CC1 | / | / | / | / | 2
CCCCn1c(SCC(=O)NC(C)CC)nc2ccc(N3CCOCC3)cc2c1=O (stereo not given) | 3 | i | 60* | -2 | -35
CCOCCCNC(=S)Nc1ccc(S(N)(=O)=O)cc1 | 1 | i | 88* | -1 | 11
O=C(O)c1ccc2c(c1)C(=O)N(N1C(=O)c3ccccc3C1=O)C2=O | -12 | + | -4 | -1 | 5
CCOc1cc(C2C3=C(CCCC3=O)NC3=C2C(=O)CCC3)cc(Cl)c1O | 2 | i | -1 | -1 | 18
CCOC(=O)CCc1c(C)nc(-n2[nH]c(C)c(CCO)c2=O)[nH]c1=O | 6 | i | -7 | 4 | -2
COc1ccc(OCc2nnc(SCC(=O)NC3CC3)n2C)cc1 | -4 | i | 63* | / | 6
CC(C)(C)NS(=O)(=O)c1ccc(NC(=O)C2CC(=O)N(CCc3ccc(F)cc3)C2)cc1 (stereo not given) | -5 | i | 19 | / | -10
Cc1ccc(C)c2c1cc(C)c1nnc(SCC(=O)c3cccs3)n12 | -5 | i | -16 | -5 | -43
COc1ccc(-c2cc(=O)oc3cc(OCC(=O)NCC4CCC(C(=O)O)CC4)ccc23)cc1 (stereo not given) | -2 | i | -2 | / | -5
CCOC(=O)c1ccccc1NC(=O)c1ccc2nccnc2c1 | 68* | i | 13 | -1 | -16
Cc1onc(-c2ccccc2Cl)c1C(=O)NCc1nnnn1-c1ccc(F)cc1 | / | / | / | / | -14
Cc1ncoc1C(=O)NC1CCCc2c1cnn2-c1ccc(C(C)(C)C)cc1 (stereo not given) | -1 | i | / | / | -8
O=C(C1CCC(=O)N(C2CC2)C1)N1CCN(c2cccc(Cl)c2)CC1 (stereo not given) | 1 | i | 56 | / | -1
O=[N+]([O-])c1ccc(/C=N/N=C/c2ccc([N+](=O)[O-])o2)o1 | 12 | i | 8 | 0 | -11
COc1ccc2c(C(=O)CN3CCN(c4ccccc4)CC3)c[nH]c2c1 | 69* | + | -9 | 2 | -36
SMILES | eIF4H inh | PABP FP inh | PHOSPHO1 block | Efa HMGR inh | MLLE-PAM2 inh
CCOC(=O)CSc1n[nH]c(-c2ccco2)n1 | -4 | i | -5 | -1 | -24
Nc1nc(-c2ccco2)cs1 | 79* | + | 93* | -1 | -5
Cc1ncccc1C(=O)N1CCCC(CNC(=O)C2(c3ccc(Cl)cc3)CC2)C1 (stereo not given) | 0 | i | 40 | -1 | 2
C[C@H](Nc1ncnc2sc3c(c12)CCC3)C(=O)O | -1 | i | 66* | -9 | 14
Oc1c(Br)cc(Br)cc1/C=N/c1nc2c(s1)CCCC2 | / | / | / | -4 | 20
COCC(C)n1c(C)cc(C(=O)COC(=O)c2ccc3c(c2)NC(=O)CS3)c1C (stereo not given) | 43 | i | -7 | -7 | 39*
COc1ccccc1-n1c(SCC(=O)Nc2cccc3ccccc23)nc(O)cc1=O | -6 | i | 20 | 2 | 7
COc1cc(OC)cc(C(=O)NCC(=O)OCC(=O)N2c3ccccc3NC(=O)C2(C)C)c1 | 9 | i | 32 | -1 | 1
O=C(N/N=C/c1cc([N+](=O)[O-])ccc1O)NC12CC3CC(CC(C3)C1)C2 | 9 | i | 1 | 1 | -15
COC(=O)CSc1ccc2nnc(-c3ccc(OC)c(OC)c3)n2n1 | -10 | i | -12 | -2 | -6
CC(C)CC(O)(CC(C)C)C(=O)NNc1ccccc1 | 5 | i | 21 | 15* | 6
O=C(CSc1ccc(-c2ccco2)nn1)NCc1ccccc1 | 97* | + | 2 | -1 | 32

Source: PubChem
